Laboratory results reported in ChEMBL document CHEMBL3988442, “University of Dundee, Small-Polar-MMV Screening Library” (2021).

How the values were obtained:
[1] = target: T1, Aspartate--tRNA(Asp/Asn) ligase (Mycobacterium tuberculosis (strain ATCC 25618 / H37Rv)) (UniProt P9WFW3); assay: Assay for Asp RNA synthetase-1 from Mycobacterium tuberculosis; assay type: functional; set-up: scale not given: direction of the effect not stated beside the values; conditions: 30 µM; further: in the data most compounds retested in dose-response had high values
T1 sequence (whole entry): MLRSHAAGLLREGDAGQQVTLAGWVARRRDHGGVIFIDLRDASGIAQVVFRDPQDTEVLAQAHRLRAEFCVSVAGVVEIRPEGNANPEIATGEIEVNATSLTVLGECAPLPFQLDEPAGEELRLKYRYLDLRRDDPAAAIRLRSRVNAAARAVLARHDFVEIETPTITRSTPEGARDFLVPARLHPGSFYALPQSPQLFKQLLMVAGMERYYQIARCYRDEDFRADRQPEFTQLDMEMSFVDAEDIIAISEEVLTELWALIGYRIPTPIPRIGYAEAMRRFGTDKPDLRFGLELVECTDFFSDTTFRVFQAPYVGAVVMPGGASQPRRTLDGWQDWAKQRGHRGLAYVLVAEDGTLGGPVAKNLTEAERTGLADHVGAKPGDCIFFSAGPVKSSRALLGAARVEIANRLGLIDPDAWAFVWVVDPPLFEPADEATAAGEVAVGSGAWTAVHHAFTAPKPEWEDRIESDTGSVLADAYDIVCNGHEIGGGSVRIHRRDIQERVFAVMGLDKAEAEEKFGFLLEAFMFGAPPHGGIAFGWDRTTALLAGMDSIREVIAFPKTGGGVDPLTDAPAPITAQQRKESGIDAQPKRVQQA

[2] = target: Shiga toxin 2 (Escherichia coli O157:H7) (UniProt P09385+P09386); assay: E. coli 0.157:H7 Shiga Toxin SOP - stx2 screening assay; assay type: functional; set-up: scale not given: direction of the effect not stated beside the values; conditions: 30 µM

Row | SMILES | Percent Effect [1] | Percent Effect [2]
1 | O=C(C1CC1)N1CCN(Cc2coc(-c3ccc(Cl)cc3)n2)CC1 | -1.18% | 7.92%
2 | CCOCCN1CCCC(c2cc(C(N)=O)[nH]n2)C1 (configuration not stated) | -2.28% | -7.08%
3 | CC(Nc1cccc(CN2CCOC2=O)c1)C(=O)NC(N)=O (configuration not stated) | -3.68% | -7.19%
4 | CC(C)c1noc(C(C)N2CCN(CCO)CC2)n1 (configuration not stated) | 13% | 16.1%
5 | CC1CCCCN1Cc1ccc(-c2ccccc2C(=O)O)cc1 (configuration not stated) | 5.63% | 25%
6 | O=C(Nc1cccc2c1CCCC2)C1CCCN1c1nccs1 (configuration not stated) | 2.28% | -43.4%
7 | CCOc1ncccc1NC(=O)c1sccc1C | -0.501% | -11.1%
8 | CC1CCN(S(=O)(=O)c2cccn(CC(=O)N3CCOCC3)c2=O)CC1 | -4.3% | -33%
9 | Cc1cccc(COC[C@]23COC[C@H]2CN(C(=O)c2ccsc2)C3)n1 | 1.56% | 7.59%
10 | CC(C)c1nnc2n1CCN(CC(=O)Nc1sccc1C#N)C2 | 8.51% | 16.9%
11 | O=C(O)C1(Cc2ccccc2Cl)CCN(c2ncccc2F)CC1 | 2.22% | -10.7%
12 | Cc1cc(N2CCCN(C(=O)Cc3ccc(O)c(Cl)c3)CC2)ccn1 | 1.92% | -29.5%
13 | COc1c(CNC2CCOc3ccccc32)c(C(C)C)nn1C (configuration not stated) | 0.728% | 2.37%
14 | CS(=O)(=O)N[C@@H]1CCO[C@]2(CCN(C(=O)C3=CCCC3)C2)C1 | 3.41% | -0.907%
15 | O=C(c1ccncc1)N1Cc2ccccc2OC2(CCOCC2)C1 | -4.33% | -1.88%
16 | NCC1CN(c2nc(-c3ccccc3)nc3c2CCNCC3)CCO1 (configuration not stated) | -0.798% | -22.2%
17 | CC(C)c1nn(C)c(N(C)C)c1CNCCC(=O)N(C)C | -4.3% | 10.1%
18 | CC(C)S(=O)(=O)N1CCC(c2cc3n(n2)[C@@H](C(F)(F)F)C[C@@H](C)N3)C1 (some centres not stated) | -2.54% | -27.2%
19 | CC(C)CNc1nc(C(=O)/N=c2\[nH]nc(C(C)(C)C)s2)cs1 | -0.96% | -23.9%
20 | O=C(NCCc1ccn(-c2ccccc2)n1)N1CCC1 | 1.53% | -11.7%
21 | O=C(c1cc(Cl)c2c(c1)OCO2)N1CCCC(n2ccnc2)C1 (configuration not stated) | -1.93% | 4.72%
22 | CC(C)COC(C)C(=O)NCc1cc(F)cc(F)c1 (configuration not stated) | -4.79% | 27.6%
23 | COc1cc(C(=O)Nc2nc(C)no2)ccc1C | -0.143% | -2.1%

Row | SMILES | Percent Effect [1] | Percent Effect [2]
24 | CCOCC(=O)N1CCC(Oc2ccc(C(F)(F)F)cn2)CC1 | 2.2% | 12.5%
25 | Cc1ccc2c(n1)N(CCn1cccn1)CCN(C(=O)NC1CC1)C2 | 0.917% | 6.77%
26 | Cc1[nH]ncc1C(=O)N1CCCC(c2cc(C(F)(F)F)[nH]n2)C1 (configuration not stated) | 0.845% | 24.8%
27 | Cc1ccccc1-c1cncc(C2CCN(C(C)C)CC2)n1 | -1.25% | -10.3%
28 | C[C@H]1C[C@@H]2CCN(C(=O)c3cccn3C)C[C@H]2O1 | -3.96% | -0.37%
29 | O=C(N1CCCC1)N1Cc2nccn2CC(CN2CCCC2)C1 (configuration not stated) | -5.76% | 1.77%
30 | CCn1ccnc1CNCC1CCCN1c1cccnn1 (configuration not stated) | -8.36% | 6.68%
31 | N#CC1(C(=O)NCCCNc2ccc(C(F)(F)F)cn2)CCCC1 | 2.12% | 21.2%
32 | O=C(NCc1ccccc1CN1CCC(O)CC1)Nc1ccncc1 | -0.167% | -42%
33 | Cc1cccc(OCCC(=O)N2CCN(S(=O)(=O)N(C)C)CC2)c1C | -1.74% | -7.47%
34 | CC(=O)N1CCN(C(=O)c2cc(-n3cnnn3)ccc2Cl)CC1 | -1.41% | -21.8%
35 | Cc1cnc(N2C[C@H]3C[C@H](C(=O)N(C)C)[C@@H](C2)O3)nc1 | 2.79% | -23.4%
36 | CC(CN1CCOCC1)NC(=O)N(C)Cc1ccc(Cl)s1 (configuration not stated) | 1.38% | -12.6%
37 | CC1CCCN(CCNC(=O)c2cncnc2C(C)C)C1 (configuration not stated) | 0.418% | -17.1%
38 | CCn1cc2c(n1)CN(C(=O)c1ccncc1)CC2COCC1CC1 (configuration not stated) | 3.06% | -17.4%
39 | O=C(C1CCC1)N1CCN(C(=O)c2cnccn2)[C@H]2CS(=O)(=O)C[C@H]21 | -2.93% | -12.2%
40 | CCCOCC(=O)NC1CCc2nc(C)cn2C1 (configuration not stated) | 1.62% | 7.61%
41 | O=C(NCc1ccco1)[C@@H]1CCO[C@@H]2CCN(c3ccncn3)C[C@H]21 | 1.19% | -15.1%
42 | COc1ccc(C(=O)N2CCCCC2c2nc(C)cs2)nn1 (configuration not stated) | -4.46% | -31.3%
43 | Cn1cc(C2CCCN2C(=O)CCCOc2ccc(F)cc2F)cn1 (configuration not stated) | -2.66% | 13.7%
44 | CCO[C@H]1CO[C@@]2(CCCN(S(=O)(=O)c3ccccc3)C2)C1 | 4.62% | -21.7%
45 | O=C(CC1CCCC1)N1CCCC(c2n[nH]c3nccnc23)C1 (configuration not stated) | -1.74% | 19.5%
46 | Cc1csc(C2CCCN(C(=O)c3cnc[nH]3)C2)n1 (configuration not stated) | 5.76% | 16.6%
